Legend:
Test in all cases: DAPPL (digital affinity profiling via proximity ligation, sequencing); 10 mM Tris-HCl pH 7.5, 50 mM NaCl, 1 mM DTT, 4% glycerol, room temperature, 30 min; GST-TFs on glutathione beads, 16-mer random dsDNA library, 0.1% formaldehyde crosslink after washing; high values mean tight binding
Conditions in all cases: protein: recombinant; tags: N-terminal GST; dsDNA, one strand shown
FLI1 = molecular target: T1, FLI1 (Homo sapiens, UniProt Q01543 1-452)
T1 sequence: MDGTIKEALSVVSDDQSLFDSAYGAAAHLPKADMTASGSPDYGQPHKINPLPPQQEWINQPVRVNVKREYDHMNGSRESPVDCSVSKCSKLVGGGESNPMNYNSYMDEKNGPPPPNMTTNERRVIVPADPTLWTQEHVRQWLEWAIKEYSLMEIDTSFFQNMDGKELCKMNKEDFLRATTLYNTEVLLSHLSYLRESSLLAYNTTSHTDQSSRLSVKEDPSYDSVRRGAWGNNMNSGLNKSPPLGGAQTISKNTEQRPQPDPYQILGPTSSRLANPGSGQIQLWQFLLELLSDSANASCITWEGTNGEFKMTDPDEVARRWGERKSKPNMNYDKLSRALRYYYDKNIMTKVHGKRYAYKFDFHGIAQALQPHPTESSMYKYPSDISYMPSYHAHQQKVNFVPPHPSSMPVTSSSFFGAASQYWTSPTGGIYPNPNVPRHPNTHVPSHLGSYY
Procedure, shortened: (§1)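 Human transcription factors carrying a GST fusion were produced in yeast, bound to glutathione beads, tagged with DNA barcodes and pooled together with a tag-only sample. Each pool was held with 200 nmole of a random double-stranded 16-mer DNA library in Tris/NaCl/DTT/glycerol buffer for 30 min at room temperature, then washed, crosslinked in 0.1% formaldehyde, proximity-ligated with BsaI/T4 ligase (1 h, 37 °C), PCR-amplified and sequenced on an Illumina NextSeq500. Binding signal is the read frequency of each hexamer for a given factor divided by its frequency in the tag-only sample.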

GABPA = molecular target: T2, GABPA (Homo sapiens, UniProt Q06546 1-454)
T2 sequence: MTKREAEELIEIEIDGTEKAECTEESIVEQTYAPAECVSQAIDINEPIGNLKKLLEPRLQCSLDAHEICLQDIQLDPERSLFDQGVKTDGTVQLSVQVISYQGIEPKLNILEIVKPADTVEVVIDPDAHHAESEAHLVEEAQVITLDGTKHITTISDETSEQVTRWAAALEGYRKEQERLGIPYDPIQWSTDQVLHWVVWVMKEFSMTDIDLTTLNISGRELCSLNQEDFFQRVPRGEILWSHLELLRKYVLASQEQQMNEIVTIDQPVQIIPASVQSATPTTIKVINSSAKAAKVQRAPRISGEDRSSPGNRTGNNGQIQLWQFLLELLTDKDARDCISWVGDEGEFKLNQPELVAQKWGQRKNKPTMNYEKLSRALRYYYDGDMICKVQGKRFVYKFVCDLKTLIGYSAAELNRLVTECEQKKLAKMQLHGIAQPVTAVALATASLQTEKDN
Procedure, shortened: as §1

ERG = molecular target: T3, ERG (Homo sapiens, UniProt P11308 1-479)
T3 sequence: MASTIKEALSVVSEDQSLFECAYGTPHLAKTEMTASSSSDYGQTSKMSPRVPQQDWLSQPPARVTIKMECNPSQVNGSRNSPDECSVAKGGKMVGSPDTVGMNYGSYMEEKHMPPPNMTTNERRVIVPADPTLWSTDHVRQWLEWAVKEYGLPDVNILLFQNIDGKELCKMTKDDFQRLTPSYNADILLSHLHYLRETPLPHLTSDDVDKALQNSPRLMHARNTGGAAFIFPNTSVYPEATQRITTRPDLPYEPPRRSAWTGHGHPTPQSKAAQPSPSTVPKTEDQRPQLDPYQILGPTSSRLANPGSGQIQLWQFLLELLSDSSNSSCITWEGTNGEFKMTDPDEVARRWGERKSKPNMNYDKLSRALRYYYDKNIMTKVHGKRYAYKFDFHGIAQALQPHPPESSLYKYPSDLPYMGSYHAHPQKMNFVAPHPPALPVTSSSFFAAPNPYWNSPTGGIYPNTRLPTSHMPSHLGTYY
Procedure, shortened: as §1

ELF1 = ELF1 (Homo sapiens, UniProt P32519 1-619)
Sequence of ELF1 (P32519 whole entry): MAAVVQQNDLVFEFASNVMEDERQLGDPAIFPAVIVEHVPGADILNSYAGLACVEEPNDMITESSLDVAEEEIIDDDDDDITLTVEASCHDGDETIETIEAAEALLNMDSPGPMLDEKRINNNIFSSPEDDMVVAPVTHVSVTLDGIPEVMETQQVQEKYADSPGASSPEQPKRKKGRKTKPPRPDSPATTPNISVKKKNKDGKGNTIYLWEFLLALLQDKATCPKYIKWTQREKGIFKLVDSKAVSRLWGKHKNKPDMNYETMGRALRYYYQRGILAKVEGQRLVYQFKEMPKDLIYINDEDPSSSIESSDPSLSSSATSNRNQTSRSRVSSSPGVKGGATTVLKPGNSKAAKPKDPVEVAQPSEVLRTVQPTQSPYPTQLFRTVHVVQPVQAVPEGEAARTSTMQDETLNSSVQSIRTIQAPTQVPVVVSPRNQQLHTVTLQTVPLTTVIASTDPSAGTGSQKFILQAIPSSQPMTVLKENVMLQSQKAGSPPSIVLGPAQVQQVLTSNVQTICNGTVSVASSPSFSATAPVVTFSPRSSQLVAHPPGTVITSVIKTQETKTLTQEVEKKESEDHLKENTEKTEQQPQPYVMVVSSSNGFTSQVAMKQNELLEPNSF
Procedure, shortened: as §1

EHF = molecular target: T4, EHF (Homo sapiens, UniProt Q9NZC4 1-300)
T4 sequence: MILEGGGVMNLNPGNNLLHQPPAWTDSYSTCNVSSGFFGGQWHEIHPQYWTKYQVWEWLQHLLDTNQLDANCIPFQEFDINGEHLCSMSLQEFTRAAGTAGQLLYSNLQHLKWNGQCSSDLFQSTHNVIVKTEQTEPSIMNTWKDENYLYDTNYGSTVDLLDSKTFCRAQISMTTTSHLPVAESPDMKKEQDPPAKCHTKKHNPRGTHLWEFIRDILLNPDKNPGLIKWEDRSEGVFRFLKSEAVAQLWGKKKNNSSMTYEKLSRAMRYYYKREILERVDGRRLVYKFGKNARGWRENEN
Procedure, shortened: as §1

SPI1 = SPI1 (Homo sapiens, UniProt P17947 1-270)
Procedure, shortened: as §1

SPIB = SPIB (Homo sapiens, UniProt Q01892 1-262)
Sequence of SPIB (Q01892 whole entry): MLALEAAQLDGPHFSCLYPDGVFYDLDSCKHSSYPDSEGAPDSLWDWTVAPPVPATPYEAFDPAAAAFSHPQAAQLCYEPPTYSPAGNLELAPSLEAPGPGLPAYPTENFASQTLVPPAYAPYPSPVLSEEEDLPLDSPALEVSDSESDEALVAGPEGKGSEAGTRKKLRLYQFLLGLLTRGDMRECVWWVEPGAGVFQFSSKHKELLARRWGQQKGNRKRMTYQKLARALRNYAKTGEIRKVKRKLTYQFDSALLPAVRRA
Procedure, shortened: as §1

FEV = molecular target: T5, FEV (Homo sapiens, UniProt Q99581 1-238)
T5 sequence: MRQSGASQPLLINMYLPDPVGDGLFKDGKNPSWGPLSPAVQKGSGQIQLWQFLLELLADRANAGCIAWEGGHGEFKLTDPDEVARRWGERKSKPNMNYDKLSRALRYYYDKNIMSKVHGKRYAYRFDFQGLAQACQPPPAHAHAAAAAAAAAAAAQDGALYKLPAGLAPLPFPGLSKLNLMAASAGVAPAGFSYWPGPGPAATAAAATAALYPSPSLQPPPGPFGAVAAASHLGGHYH
Procedure, shortened: as §1

ETV5 = ETV5 (Homo sapiens, UniProt P41161 1-510)
Sequence of ETV5 (P41161 whole entry): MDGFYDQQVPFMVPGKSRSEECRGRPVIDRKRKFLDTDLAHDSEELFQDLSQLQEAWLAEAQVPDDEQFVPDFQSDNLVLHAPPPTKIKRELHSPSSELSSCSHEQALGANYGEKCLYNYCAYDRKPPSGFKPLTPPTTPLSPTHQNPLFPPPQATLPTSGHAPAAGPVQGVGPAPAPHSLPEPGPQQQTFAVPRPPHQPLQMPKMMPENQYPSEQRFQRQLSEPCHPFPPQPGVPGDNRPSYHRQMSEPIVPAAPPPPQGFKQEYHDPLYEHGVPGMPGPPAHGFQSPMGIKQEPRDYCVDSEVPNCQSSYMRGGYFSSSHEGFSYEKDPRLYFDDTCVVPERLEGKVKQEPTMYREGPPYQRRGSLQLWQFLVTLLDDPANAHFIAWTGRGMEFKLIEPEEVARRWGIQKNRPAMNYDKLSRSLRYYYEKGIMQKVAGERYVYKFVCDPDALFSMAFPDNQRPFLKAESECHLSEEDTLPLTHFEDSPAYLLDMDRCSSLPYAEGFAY
Procedure, shortened: as §1

SPIC = molecular target: T6, SPIC (Homo sapiens, UniProt Q8N5J4 1-248)
T6 sequence: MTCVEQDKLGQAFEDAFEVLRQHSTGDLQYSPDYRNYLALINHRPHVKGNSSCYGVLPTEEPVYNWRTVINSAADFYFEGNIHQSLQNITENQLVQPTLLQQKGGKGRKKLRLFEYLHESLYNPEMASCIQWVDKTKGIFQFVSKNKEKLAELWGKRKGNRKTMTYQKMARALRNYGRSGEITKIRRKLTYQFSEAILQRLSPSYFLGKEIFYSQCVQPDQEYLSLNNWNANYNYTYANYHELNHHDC
Procedure, shortened: as §1

ELF4 = ELF4 (Homo sapiens, UniProt Q99607 1-663)
Sequence of ELF4 (Q99607 whole entry): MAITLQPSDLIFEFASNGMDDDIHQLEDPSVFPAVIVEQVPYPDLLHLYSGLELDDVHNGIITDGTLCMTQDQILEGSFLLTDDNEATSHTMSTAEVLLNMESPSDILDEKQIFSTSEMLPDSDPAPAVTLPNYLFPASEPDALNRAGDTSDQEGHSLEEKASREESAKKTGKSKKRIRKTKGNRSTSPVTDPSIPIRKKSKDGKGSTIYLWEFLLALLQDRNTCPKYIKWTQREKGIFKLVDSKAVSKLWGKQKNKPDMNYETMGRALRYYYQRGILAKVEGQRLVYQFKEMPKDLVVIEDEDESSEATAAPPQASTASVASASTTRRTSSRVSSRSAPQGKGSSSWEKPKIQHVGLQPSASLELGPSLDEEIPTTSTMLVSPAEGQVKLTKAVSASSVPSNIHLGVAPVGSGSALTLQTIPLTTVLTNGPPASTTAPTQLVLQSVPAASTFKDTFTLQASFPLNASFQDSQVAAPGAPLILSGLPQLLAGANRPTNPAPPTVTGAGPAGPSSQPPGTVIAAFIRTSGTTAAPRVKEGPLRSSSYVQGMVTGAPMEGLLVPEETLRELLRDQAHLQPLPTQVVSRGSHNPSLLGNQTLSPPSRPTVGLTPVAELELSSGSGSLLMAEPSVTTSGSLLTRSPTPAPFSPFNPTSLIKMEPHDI
Procedure, shortened: as §1

ETV1 = ETV1 (Homo sapiens, UniProt P50549 1-477)
Sequence of ETV1 (P50549 whole entry): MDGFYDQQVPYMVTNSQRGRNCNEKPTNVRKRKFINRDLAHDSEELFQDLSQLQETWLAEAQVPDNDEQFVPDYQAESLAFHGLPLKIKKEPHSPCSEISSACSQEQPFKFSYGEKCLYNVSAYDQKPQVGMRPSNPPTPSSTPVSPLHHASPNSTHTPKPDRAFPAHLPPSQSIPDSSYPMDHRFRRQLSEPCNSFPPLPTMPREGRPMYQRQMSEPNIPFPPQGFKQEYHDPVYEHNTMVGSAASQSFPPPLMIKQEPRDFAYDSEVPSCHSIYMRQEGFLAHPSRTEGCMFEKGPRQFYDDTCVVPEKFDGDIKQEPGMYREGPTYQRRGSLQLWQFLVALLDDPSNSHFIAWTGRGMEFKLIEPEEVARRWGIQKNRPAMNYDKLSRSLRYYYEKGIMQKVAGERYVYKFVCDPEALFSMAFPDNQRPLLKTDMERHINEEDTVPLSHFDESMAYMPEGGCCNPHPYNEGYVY
Procedure, shortened: as §1

ERF = molecular target: T7, ERF (Homo sapiens, UniProt P50548 1-548)
T7 sequence: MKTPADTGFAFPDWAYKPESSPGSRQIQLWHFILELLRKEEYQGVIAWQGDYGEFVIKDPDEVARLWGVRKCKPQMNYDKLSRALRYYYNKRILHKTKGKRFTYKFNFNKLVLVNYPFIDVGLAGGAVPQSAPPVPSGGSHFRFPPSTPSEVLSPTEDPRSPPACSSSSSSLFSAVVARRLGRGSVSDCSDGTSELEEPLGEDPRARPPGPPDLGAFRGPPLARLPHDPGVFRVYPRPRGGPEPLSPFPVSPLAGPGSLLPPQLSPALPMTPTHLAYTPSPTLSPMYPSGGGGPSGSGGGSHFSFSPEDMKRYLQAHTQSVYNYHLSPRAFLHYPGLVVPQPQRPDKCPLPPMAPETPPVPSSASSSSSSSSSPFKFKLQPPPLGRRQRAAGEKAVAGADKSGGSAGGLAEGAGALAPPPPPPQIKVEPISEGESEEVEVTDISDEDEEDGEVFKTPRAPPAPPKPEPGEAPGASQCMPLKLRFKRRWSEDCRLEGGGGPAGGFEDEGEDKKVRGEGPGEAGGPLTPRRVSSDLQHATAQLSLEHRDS
Procedure, shortened: as §1

ETV3L = molecular target: T8, ETV3L (Homo sapiens, UniProt Q6ZN32 1-361)
T8 sequence: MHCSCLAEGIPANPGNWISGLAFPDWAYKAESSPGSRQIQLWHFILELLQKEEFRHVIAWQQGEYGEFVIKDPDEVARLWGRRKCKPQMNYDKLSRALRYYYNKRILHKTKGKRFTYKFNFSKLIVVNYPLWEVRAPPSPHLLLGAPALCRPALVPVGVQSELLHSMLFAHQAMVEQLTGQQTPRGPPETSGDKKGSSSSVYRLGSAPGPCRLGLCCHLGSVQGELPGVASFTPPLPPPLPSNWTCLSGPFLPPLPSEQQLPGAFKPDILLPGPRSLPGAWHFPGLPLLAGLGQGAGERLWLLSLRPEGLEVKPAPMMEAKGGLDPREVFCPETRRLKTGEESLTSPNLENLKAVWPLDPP
Procedure, shortened: as §1

ETS2 = molecular target: T9, ETS2 (Homo sapiens, UniProt P15036 1-469)
T9 sequence: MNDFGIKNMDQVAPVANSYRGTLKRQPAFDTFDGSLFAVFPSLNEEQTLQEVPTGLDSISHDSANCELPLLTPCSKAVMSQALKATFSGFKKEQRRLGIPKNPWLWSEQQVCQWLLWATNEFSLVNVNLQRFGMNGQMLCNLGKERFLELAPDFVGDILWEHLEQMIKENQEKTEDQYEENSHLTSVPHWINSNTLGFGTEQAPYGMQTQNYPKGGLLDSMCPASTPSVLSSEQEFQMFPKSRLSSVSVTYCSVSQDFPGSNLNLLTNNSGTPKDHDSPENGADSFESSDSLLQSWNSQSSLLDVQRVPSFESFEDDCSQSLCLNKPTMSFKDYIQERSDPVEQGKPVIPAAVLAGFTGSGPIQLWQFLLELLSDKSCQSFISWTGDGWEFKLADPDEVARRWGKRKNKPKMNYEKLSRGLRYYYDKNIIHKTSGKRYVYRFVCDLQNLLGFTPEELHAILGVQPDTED
Procedure, shortened: as §1

SPDEF = molecular target: T10, SPDEF (Homo sapiens, UniProt O95238 1-335)
T10 sequence: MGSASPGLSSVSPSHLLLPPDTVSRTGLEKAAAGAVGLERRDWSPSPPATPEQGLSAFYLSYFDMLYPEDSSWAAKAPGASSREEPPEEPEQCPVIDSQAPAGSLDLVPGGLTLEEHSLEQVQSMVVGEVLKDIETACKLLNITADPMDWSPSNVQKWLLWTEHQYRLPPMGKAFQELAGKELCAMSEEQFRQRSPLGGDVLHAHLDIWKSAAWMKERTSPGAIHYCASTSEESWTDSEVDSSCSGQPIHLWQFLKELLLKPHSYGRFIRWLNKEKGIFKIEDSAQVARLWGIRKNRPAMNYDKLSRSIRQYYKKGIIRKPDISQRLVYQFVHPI
Procedure, shortened: as §1

ETV3 = molecular target: T11, ETV3 (Homo sapiens, UniProt P41162-2 1-143)
T11 sequence: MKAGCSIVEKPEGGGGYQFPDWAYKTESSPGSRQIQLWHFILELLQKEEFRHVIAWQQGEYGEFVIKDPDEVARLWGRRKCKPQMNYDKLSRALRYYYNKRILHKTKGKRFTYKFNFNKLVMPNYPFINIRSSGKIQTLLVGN
Procedure, shortened: as §1

ETV6 = ETV6 (Homo sapiens, UniProt P41212 1-452)
Sequence of ETV6 (P41212 whole entry): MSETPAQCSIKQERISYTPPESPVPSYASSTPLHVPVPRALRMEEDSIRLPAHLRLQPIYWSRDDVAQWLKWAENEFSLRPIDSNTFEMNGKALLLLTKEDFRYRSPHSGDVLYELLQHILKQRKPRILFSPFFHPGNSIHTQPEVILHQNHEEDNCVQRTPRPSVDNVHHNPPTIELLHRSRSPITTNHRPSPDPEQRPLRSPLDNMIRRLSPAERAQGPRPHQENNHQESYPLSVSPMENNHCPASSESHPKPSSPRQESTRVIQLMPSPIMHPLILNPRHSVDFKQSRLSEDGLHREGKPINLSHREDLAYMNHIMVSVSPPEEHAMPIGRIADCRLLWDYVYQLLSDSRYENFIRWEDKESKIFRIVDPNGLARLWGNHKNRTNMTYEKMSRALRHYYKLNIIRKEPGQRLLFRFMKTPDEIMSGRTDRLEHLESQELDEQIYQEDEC
Procedure, shortened: as §1

Sequence: CGCGAC
- binding signal (FLI1): 1.08 fold enrichment (6-mer frequency, TF over GST control)
- binding signal (GABPA): 1.09 fold enrichment (6-mer frequency, TF over GST control)
- binding signal (ERG): 1.04 fold enrichment (6-mer frequency, TF over GST control)
- binding signal (ELF1): 1.12 fold enrichment (6-mer frequency, TF over GST control)
- binding signal (EHF): 1.12 fold enrichment (6-mer frequency, TF over GST control)
- binding signal (SPI1): 1.08 fold enrichment (6-mer frequency, TF over GST control)
- binding signal (SPIB): 1.11 fold enrichment (6-mer frequency, TF over GST control)
- binding signal (FEV): 1.01 fold enrichment (6-mer frequency, TF over GST control)
- binding signal (ETV5): 1.08 fold enrichment (6-mer frequency, TF over GST control)
- binding signal (SPIC): 1.31 fold enrichment (6-mer frequency, TF over GST control)
- binding signal (ELF4): 1.09 fold enrichment (6-mer frequency, TF over GST control)
- binding signal (ETV1): 1.06 fold enrichment (6-mer frequency, TF over GST control)
- binding signal (ERF): 1.16 fold enrichment (6-mer frequency, TF over GST control)
- binding signal (ETV3L): 1.04 fold enrichment (6-mer frequency, TF over GST control)
- binding signal (ETS2): 1.12 fold enrichment (6-mer frequency, TF over GST control)
- binding signal (SPDEF): 1.08 fold enrichment (6-mer frequency, TF over GST control)
- binding signal (ETV3): 1.04 fold enrichment (6-mer frequency, TF over GST control)
- binding signal (ETV6): 1.04 fold enrichment (6-mer frequency, TF over GST control)
